Measured values reported in PMC4336329 (PLoS ONE, 2015).
In all, about 310,000 compounds went through this assay and about 14,000 (4.5%) showed an effect of 50% or more. Effects have a minus sign here. This excerpt belongs to a sample that is enriched for strong results.

Biological target: human ether-à-go-go-related gene (hERG) potassium channel (human, UniProt Q12809)
Assay: primary screen, population patch clamp on CHO cells stably expressing hERG; higher = less effect of the substance
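Also: peak tail current of the secondary pulse compared with the same well before compound.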

Sequence of human ether-à-go-go-related gene (hERG) potassium channel (Q12809 whole entry, looked up): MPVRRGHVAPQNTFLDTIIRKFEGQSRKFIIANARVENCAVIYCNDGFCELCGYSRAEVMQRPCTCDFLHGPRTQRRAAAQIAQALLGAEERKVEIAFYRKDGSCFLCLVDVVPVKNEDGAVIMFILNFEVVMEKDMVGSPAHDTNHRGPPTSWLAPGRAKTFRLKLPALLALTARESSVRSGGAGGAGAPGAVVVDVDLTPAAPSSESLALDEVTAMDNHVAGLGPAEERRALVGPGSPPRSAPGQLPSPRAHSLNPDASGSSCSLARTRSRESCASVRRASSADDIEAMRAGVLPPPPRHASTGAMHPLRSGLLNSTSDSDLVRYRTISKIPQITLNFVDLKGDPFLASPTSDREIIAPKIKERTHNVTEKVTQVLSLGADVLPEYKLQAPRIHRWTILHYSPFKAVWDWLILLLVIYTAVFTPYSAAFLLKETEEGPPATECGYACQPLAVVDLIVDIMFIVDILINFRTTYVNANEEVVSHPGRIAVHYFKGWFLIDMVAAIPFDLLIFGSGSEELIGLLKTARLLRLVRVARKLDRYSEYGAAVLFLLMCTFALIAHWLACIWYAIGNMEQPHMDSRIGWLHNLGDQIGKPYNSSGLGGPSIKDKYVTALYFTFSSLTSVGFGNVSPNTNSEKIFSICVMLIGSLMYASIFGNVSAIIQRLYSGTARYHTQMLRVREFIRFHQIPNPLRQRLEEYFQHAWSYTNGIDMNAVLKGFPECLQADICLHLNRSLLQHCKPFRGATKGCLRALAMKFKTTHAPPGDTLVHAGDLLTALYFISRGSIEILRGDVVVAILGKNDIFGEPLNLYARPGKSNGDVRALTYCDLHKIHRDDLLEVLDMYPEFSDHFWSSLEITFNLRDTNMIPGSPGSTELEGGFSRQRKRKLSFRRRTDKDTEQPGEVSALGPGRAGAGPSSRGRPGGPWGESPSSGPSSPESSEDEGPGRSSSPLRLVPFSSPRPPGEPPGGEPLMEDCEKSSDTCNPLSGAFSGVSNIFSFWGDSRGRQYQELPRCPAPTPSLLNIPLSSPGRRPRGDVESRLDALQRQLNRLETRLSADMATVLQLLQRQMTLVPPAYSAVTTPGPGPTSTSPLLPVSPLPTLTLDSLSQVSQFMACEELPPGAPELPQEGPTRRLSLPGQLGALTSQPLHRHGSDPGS

**Q.** With `CCOc1ccc(NC(=O)CNC(=O)c2ccc(OC)c(OC)c2)cc1` as the compound, how does the “hERG current change (%, negative = inhibition) at 10uM” value read?
**A.** The value was 0.00778%.

**Q.** With `O=C(COC(=O)/C=C/c1cccc(C(F)(F)F)c1)NCc1ccco1` as the compound, how does the “hERG current change (%, negative = inhibition) at 10uM” value read?
**A.** The value was 13.5%.

**Q.** For `Cc1cc(OC(C)C(=O)NC2CCN(Cc3ccccc3)CC2)c2c(C)cc(=O)oc2c1` (centres unmarked), which “hERG current change (%, negative = inhibition) at 10uM” value is on record?
**A.** Its value is -15.2%.

**Q.** With `O=C(c1ccc(CN2CCc3ccccc3C2)cc1)N1CCN(c2ccccc2)CC1` as the compound, how does the “hERG current change (%, negative = inhibition) at 10uM” value read?
**A.** The value was -46.3%.

**Q.** How did the “hERG current change (%, negative = inhibition) at 10uM” value turn out when `COc1ccc(Br)cc1/C=N/NC(=O)C(c1ccncc1)N1CCOCC1` (centres unmarked) was run?
**A.** Its value is 7.87%.

**Q.** For `Cn1c(SCC(N)=O)nnc1-c1ccc(S(=O)(=O)N2CCCC2)cc1`, which “hERG current change (%, negative = inhibition) at 10uM” value is on record?
**A.** The value was 4.87%.

**Q.** With `O=C(O)C1C2C=CC(C3CC23)C1C(=O)O` (centres unmarked) as the compound, how does the “hERG current change (%, negative = inhibition) at 10uM” value read?
**A.** Its value is 10.6%.

**Q.** For `CCOC(=O)CN1C(=O)/C(=C2\SC(=S)N(NC(=O)c3cccnc3)C2=O)c2ccccc21`, which “hERG current change (%, negative = inhibition) at 10uM” value is on record?
**A.** The value was 11.5%.

**Q.** How did the “hERG current change (%, negative = inhibition) at 10uM” value turn out when `COc1ccccc1N1C(=O)NC(=O)C(CCc2ccncc2)(CCc2ccncc2)C1=O` was run?
**A.** The value was -46.6%.

**Q.** Which “hERG current change (%, negative = inhibition) at 10uM” value does the source give for `CCOc1ccc(CC(=O)Nc2cccc(-c3ccc4nnc(C)n4n3)c2)cc1` here?
**A.** Its value is -51.1%.

**Q.** Which “hERG current change (%, negative = inhibition) at 10uM” value does the source give for `CCC(C)c1ccc(S(=O)(=O)N2CCN(C(C)CC(=O)O)CC2)cc1` (centres unmarked) here?
**A.** The value was 3.41%.

**Q.** With `NS(=O)(=O)c1cccc(NC(=O)c2cccnc2Oc2ccccc2)c1` as the compound, how does the “hERG current change (%, negative = inhibition) at 10uM” value read?
**A.** The value was 12.7%.

**Q.** `CCCC(=O)c1ccc(N2CCN(C(=O)c3cccs3)CC2)c(F)c1` was tested. Which “hERG current change (%, negative = inhibition) at 10uM” value did it give?
**A.** Its value is -75.1%.

**Q.** For `O=C(NNC(=S)NC(=O)c1ccccc1)c1ccc(O)cc1`, which “hERG current change (%, negative = inhibition) at 10uM” value is on record?
**A.** Its value is 24.7%.

**Q.** Which “hERG current change (%, negative = inhibition) at 10uM” value does the source give for `O=C1c2cccc3cccc(c23)C(=O)N1CCN1CCN(C(=S)Nc2ccc(Cl)cc2)CC1` here?
**A.** The value was 16.4%.

**Q.** For `CCN(Cc1ccccc1)Cc1c(C)[nH]c2c(C)c(C)ccc2c1=O`, which “hERG current change (%, negative = inhibition) at 10uM” value is on record?
**A.** Its value is -40.6%.

**Q.** For `COc1ccc(CN2CCc3c([nH]c4ccccc34)C2)cc1Br`, which “hERG current change (%, negative = inhibition) at 10uM” value is on record?
**A.** The value was -45.9%.

**Q.** Which “hERG current change (%, negative = inhibition) at 10uM” value does the source give for `CC(C)CN(C(=O)COC(=O)CCSc1ccc(F)cc1)c1c(N)n(Cc2ccccc2)c(=O)[nH]c1=O` here?
**A.** The value was 10.1%.

**Q.** `CCNS(=O)(=O)c1ccc(NC(=S)N2CCc3ccccc32)cc1` was tested. Which “hERG current change (%, negative = inhibition) at 10uM” value did it give?
**A.** The value was 22.9%.

**Q.** With `C(=C\c1ccccc1)/C=N/Nc1nc(N2CCOCC2)nc(N2CCOCC2)n1` as the compound, how does the “hERG current change (%, negative = inhibition) at 10uM” value read?
**A.** The value was -9.68%.

**Q.** `CCN1CCN(Cc2oc(CO)cc(=O)c2O)CC1` was tested. Which “hERG current change (%, negative = inhibition) at 10uM” value did it give?
**A.** The value was -4.6%.

**Q.** How did the “hERG current change (%, negative = inhibition) at 10uM” value turn out when `CS(=O)(=O)c1nc(S(=O)(=O)c2ccc(Cl)cc2)c(N2CCC(C(N)=O)CC2)s1` was run?
**A.** Its value is -61.8%.

**Q.** How did the “hERG current change (%, negative = inhibition) at 10uM” value turn out when `CN(C)CCCn1c2c(c(SCC(=O)Nc3ccc4c(c3)OCO4)nc1=O)CCCC2` was run?
**A.** The value was -39.7%.

**Q.** Which “hERG current change (%, negative = inhibition) at 10uM” value does the source give for `CC1=C(C(=O)NC(C)c2ccccc2)C2(CCC(C)CC2)OC1=O` (centres unmarked) here?
**A.** The value was -4.71%.

**Q.** `O=C(Nc1cccc([N+](=O)[O-])c1)C1COc2ccccc2O1` (centres unmarked) was tested. Which “hERG current change (%, negative = inhibition) at 10uM” value did it give?
**A.** The value was -86.3%.

**Q.** For `C/C(=N\O)c1ccc2c3ccccc3n(C)c2c1`, which “hERG current change (%, negative = inhibition) at 10uM” value is on record?
**A.** Its value is 25.3%.

**Q.** With `COc1ccccc1-c1ccc(C(=O)O)o1` as the compound, how does the “hERG current change (%, negative = inhibition) at 10uM” value read?
**A.** The value was 7.06%.

**Q.** Which “hERG current change (%, negative = inhibition) at 10uM” value does the source give for `CCOC(=O)c1c(NC(=O)C2=C(C)NC(=S)NC2c2ccc(CC)cc2)sc(C)c1C` (centres unmarked) here?
**A.** Its value is 7.47%.

**Q.** How did the “hERG current change (%, negative = inhibition) at 10uM” value turn out when `O=C(O)CSCC(=O)Nc1ccc(C(=O)O)cc1` was run?
**A.** Its value is 12.5%.

**Q.** With `O=C(Nc1cc(S(=O)(=O)N2CCCCC2)ccc1Cl)C1=NN(c2ccccc2)C(=O)CC1` as the compound, how does the “hERG current change (%, negative = inhibition) at 10uM” value read?
**A.** Its value is 12.6%.

**Q.** With `Cc1nccn1CCCNC(=O)CC1C(=O)NCCN1Cc1ccccc1C(F)(F)F` (centres unmarked) as the compound, how does the “hERG current change (%, negative = inhibition) at 10uM” value read?
**A.** The value was 9.64%.

**Q.** For `O=C(NCCCl)C1Cc2c(ccc3ccccc23)O1` (centres unmarked), which “hERG current change (%, negative = inhibition) at 10uM” value is on record?
**A.** Its value is 7.97%.

**Q.** For `Cc1ccccc1S(=O)(=O)N(CC(O)CN1C(=O)NC(C)(C)C1=O)c1ccccc1` (centres unmarked), which “hERG current change (%, negative = inhibition) at 10uM” value is on record?
**A.** The value was 1.47%.

**Q.** `O=C(CCC1CCN(C(=O)c2cncs2)CC1)Nc1ccccc1` was tested. Which “hERG current change (%, negative = inhibition) at 10uM” value did it give?
**A.** Its value is -4.83%.

**Q.** Which “hERG current change (%, negative = inhibition) at 10uM” value does the source give for `Cc1sc2ncnc(NCCc3ccc(S(N)(=O)=O)cc3)c2c1C` here?
**A.** The value was 12.6%.

**Q.** How did the “hERG current change (%, negative = inhibition) at 10uM” value turn out when `Cc1cccc(C(=O)N2CCCC(CCC(=O)N3CCN(c4ccccn4)CC3)C2)c1` (centres unmarked) was run?
**A.** The value was -74.5%.

**Q.** Which “hERG current change (%, negative = inhibition) at 10uM” value does the source give for `CCN(CC)CC(=O)NC1CC(C)(C)Cc2c1cnn2-c1ccc(F)cc1` (centres unmarked) here?
**A.** The value was 7.43%.

**Q.** How did the “hERG current change (%, negative = inhibition) at 10uM” value turn out when `Cn1cc([C@@H]2C[C@H]3CN(Cc4cccc(Cl)c4)C(=O)[C@]34CCCN24)c2ccccc21` was run?
**A.** Its value is -72.7%.

**Q.** With `COc1ccc(-c2nn(-c3ccccc3)cc2/C=C2/SC(=S)N(Cc3ccco3)C2=O)c(C)c1` as the compound, how does the “hERG current change (%, negative = inhibition) at 10uM” value read?
**A.** Its value is 8.73%.

**Q.** Which “hERG current change (%, negative = inhibition) at 10uM” value does the source give for `CCOc1ccc2nc(COC(=O)c3cccs3)c(C(=O)c3ccccc3)[n+]([O-])c2c1` here?
**A.** Its value is 6.46%.

**Q.** Which “hERG current change (%, negative = inhibition) at 10uM” value does the source give for `CC1CCCN(Cc2c(O)ccc3c(=O)c(-c4nc5ccccc5s4)c(N)oc23)C1` (centres unmarked) here?
**A.** The value was -0.886%.
